Compound activity: PubChem BioAssay, Sanford-Burnham Center for Chemical Genomics
Most compounds without a hit are left out; they make up all but 2.9% or so of the library.
Cardio protect = protects H9c2 cardiomyocytes from peroxide injury | H2O2 injury protection, ATPLite, 2 h | protection from H2O2 cell death, % at 20 µM | actives 0.63% (n = 360,000) | AID 588492;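 active = compounds giving at least 50% protection of heart cells from peroxide-induced death in the single-dose screen, raw or plate-pattern-corrected value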
A3G deaminase = APOBEC3G (human) deaminase inhibition | Q9HC16 | recombinant A3G, ssDNA deamination FAM/TAMRA fluorescence | inhibition, % at 20 µM | actives 0.28% (n = 330,000) | AID 493012;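 active = inhibition of at least 40% at 20 µM, with no more than 30% in the related APOBEC3A deaminase screen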
Target sequence (Q9HC16 whole entry, looked up): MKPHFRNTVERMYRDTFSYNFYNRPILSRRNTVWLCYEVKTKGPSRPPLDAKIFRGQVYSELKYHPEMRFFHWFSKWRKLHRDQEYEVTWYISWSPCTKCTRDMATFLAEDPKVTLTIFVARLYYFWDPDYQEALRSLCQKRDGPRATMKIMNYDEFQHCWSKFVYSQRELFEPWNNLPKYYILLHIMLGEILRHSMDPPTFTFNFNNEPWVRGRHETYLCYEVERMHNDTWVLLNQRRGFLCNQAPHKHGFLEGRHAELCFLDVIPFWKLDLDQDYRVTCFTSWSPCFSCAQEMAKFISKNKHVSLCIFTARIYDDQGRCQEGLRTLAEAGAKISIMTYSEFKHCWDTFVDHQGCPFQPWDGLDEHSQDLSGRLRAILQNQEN
APOBEC3A inh = blocks human APOBEC3A ssDNA deamination; actives 0.41% (n = 330,000); recombinant A3A, FAM/TAMRA ssDNA deamination fluorescence; inhibition, % at 20 µM;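 active = at least 40% inhibition at 20 µM here, with at most 30% in a related deaminase screen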
Target sequence (P31941 whole entry, looked up): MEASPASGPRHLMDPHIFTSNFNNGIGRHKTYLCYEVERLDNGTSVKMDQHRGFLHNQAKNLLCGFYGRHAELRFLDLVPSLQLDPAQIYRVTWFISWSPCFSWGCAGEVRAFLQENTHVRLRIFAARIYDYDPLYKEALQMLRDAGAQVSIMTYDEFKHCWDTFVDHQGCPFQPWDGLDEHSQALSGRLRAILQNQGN
NadD block = inhibitors of Staphylococcus aureus NadD; inhibition, % at 20 µM; actives 0.78% (n = 360,000); purified NadD enzyme, colorimetric absorbance read-out; in the data active = inhibition above about 26%
PfG6PD inh = PfG6PD (Plasmodium falciparum) enzyme inhibition; PfGluPho enzyme, NADPH resazurin-diaphorase fluorescence; inhibition, % at 20 µM; actives 0.78% (n = 350,000); AID 504690;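 active = inhibition reaching at least a set limit at 20 µM in the primary screen, cut at about 59% in these data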
TAG inh = reduces triacylglycerol accumulation in H9c2 cells | Nile Red lipid (TAG) fluorescence; cells loaded with 200 µM oleic acid | inhibition, % at 12.5 µM | actives 0.66% (n = 230,000) | AID 651582;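 active = pattern-corrected inhibition of lipid staining of at least 50% with the nuclear-stain viability signal not falling by more than 50%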
NadD inh conf = confirmation of Staphylococcus aureus NadD inhibitors | shares compounds with NadD block | purified S. aureus NadD, colorimetric enzyme assay | inhibition, % at 20 µM | actives 13% (n = 2,000) | AID 624309; in the data active = inhibition mostly above about 42%, no sharp cut-off; inactive = mostly below about 42%
Numbers stand for hits; 0 = inactive; - = no result shown.

SMILES | Cardio protect | A3G deaminase | APOBEC3A inh | NadD block | PfG6PD inh | TAG inh | NadD inh conf
CC(C)(C)NC(=O)C[C@H]1C[C@H](C(=O)N2CCCCC2)[C@@]2(C)c3[nH]c4ccc(Cl)cc4c3CCN2C1=O | 0 | 0 | 0 | 0 | 0 | 0 | -
CCn1nc(NC(=O)C(C)C)c2cc3cccc(C)c3nc21 | 0 | 0 | 0 | 0 | 0 | - | -
O=C(COc1ccc(/C=N/NC(=O)c2ccccc2O)cc1)Nc1ccc([N+](=O)[O-])cc1 | 0 | 0 | 0 | 40 | 0 | - | 0
CC(=O)c1cccc(-c2ccc3c(=O)[nH]c(Nc4ccccc4)cc3c2)c1 | 0 | 0 | 0 | 35 | 0 | 0 | 0
Oc1c(C(Nc2ccccn2)c2ccccn2)ccc2cccnc12 (stereo unspecified) | 0 | 0 | 0 | 0 | 0 | 0 | -
CNC(=O)CSc1nc2ccccc2c(=O)n1CCc1ccccc1 | 0 | 0 | 0 | 0 | 0 | - | -
Cc1cccc(N2CCN(C(=O)CCCCCn3c(=S)[nH]c4ccc(N5CCOCC5)cc4c3=O)CC2)c1C | 0 | 0 | 0 | 46 | 0 | - | 0
Cc1cc(-c2csc(N)n2)c(C)n1Cc1ccco1 | 0 | 0 | 0 | 31 | 0 | 0 | 0
O=C(O)c1ccc(/C=N/NC(=O)c2cc(-c3ccc4c5c(cccc35)CC4)n[nH]2)cc1 | 0 | 0 | 0 | 28 | 0 | - | 0
COc1ccc(C)cc1S(=O)(=O)Nc1cccc(-c2ccc(N3CCCCCC3)nn2)c1 | 0 | 0 | 0 | 30.8 | 0 | - | 0
N#CC1=C(N)NC(SCC(=O)c2ccc(Cl)cc2)=C(C#N)C12CCCC2 | 0 | 0 | 0 | 33.0 | 0 | - | 0
O=C(Nc1ccccc1C(F)(F)F)NC1(C(=O)N2CCOCC2)CCCCC1 | 0 | - | - | 31 | 0 | 0 | 0
C=CCn1c(SCc2nc3sc(C(=O)O)c(C)c3c(=O)[nH]2)nnc1-c1ccccc1 | 0 | 0 | 0 | 0 | 0 | - | -
COc1cc(NS(=O)(=O)c2ccc(NC(=S)NC(=O)c3sc4cc(F)ccc4c3Cl)cc2)nc(OC)n1 | 0 | 0 | 0 | 35 | 0 | - | 0
Cc1ccc(C)c(S(=O)(=O)c2c(N)n(/N=C/c3ccco3)c3nc4ccccc4nc23)c1 | 0 | 0 | 0 | 32 | 0 | - | 0
Cc1ccc(NC(=O)CN(C)C(=O)c2ccc3[nH]c4c(c3c2)CC(C)CC4)cc1 (stereo unspecified) | 0 | 0 | 0 | 0 | 0 | 0 | -
O=C(COc1cccc2ccccc12)N/N=C/c1ccc(Sc2nc3ccccc3s2)o1 | 0 | 0 | 0 | 36 | 0 | 0 | 0
[O-]/[N+](=C\c1ccccc1)c1ccccc1 | 0 | 0 | 0 | 0 | 0 | 0 | -
O=C(CSc1nc(C(F)(F)F)cc(=O)[nH]1)N1CCC(Cc2ccccc2)CC1 | 0 | 0 | 0 | 0 | 0 | 0 | -
CC(C)C[C@@H](CN1CCC[C@@H]1CN1C(=S)NC[C@@H]1Cc1ccc(O)cc1)N1C[C@H](Cc2ccc(O)cc2)N(CCc2ccccc2)C1=S | 0 | - | - | 40 | - | - | 0
Cc1ccc(C)c(N2CCN(C(=O)c3ccc(Cn4c(=S)[nH]c5ccc(N6CCOCC6)cc5c4=O)cc3)CC2)c1 | 0 | 0 | 0 | 30 | 0 | 0 | 0
COC(=O)CN(C#N)c1nc(NC(C)C)nc(NC(C)C)n1 | 0 | 0 | 0 | 0 | 0 | - | -
Cc1nc(NC(=O)c2ccco2)sc1-c1csc(Nc2ccc(Cl)cc2)n1 | 0 | 0 | 0 | 36 | 0 | - | 0
Cc1cc(C(=O)CSc2nnc(N)s2)c(C)n1Cc1ccco1 | 0 | 0 | 0 | 0 | 0 | 0 | -
COc1ccc(/C=N/NC(=O)c2nc(-c3ccccc3)cc(-c3ccccc3)n2)cc1 | 0 | 0 | 0 | 39 | 0 | - | 0
SMILES | Cardio protect | A3G deaminase | APOBEC3A inh | NadD block | PfG6PD inh | TAG inh | NadD inh conf
CSc1ccc(C=NNc2ccc(S(=O)(=O)Nc3ccccc3C(=O)O)cc2[N+](=O)[O-])cc1 | 0 | 0 | 0 | 41 | 0 | 0 | 0
CC(Oc1ccccc1)C(=O)NNC(=O)c1ccccn1 (stereo unspecified) | 0 | 0 | 0 | 0 | 0 | - | -
O=C(CSc1nnc2scc(-c3ccccc3)n12)Nc1nsc(-c2ccc(Cl)cc2)n1 | 0 | 0 | 0 | 41 | 0 | 0 | 0
Cc1noc(C)c1CSCC(=O)Nc1ccc(S(=O)(=O)C(F)F)cc1 | 0 | 0 | 0 | 0 | 0 | 0 | -
CC1=NN(c2ccc(Cl)cc2)C(=O)C1C(c1ccccc1O)c1c(C)[nH]n(-c2ccc(Cl)cc2)c1=O (stereo unspecified) | 0 | 0 | 0 | 31 | 0 | - | 52
CN(C)CCn1c(=O)n(-c2cccc(Cl)c2)c(=O)c2c3c(sc21)CCCCC3 | 0 | 0 | 0 | 0 | 0 | 0 | -
CCN(CC)S(=O)(=O)c1ccc(C(=O)/C=C/c2ccc(-c3ccc([N+](=O)[O-])cc3)o2)cc1 | 0 | 0 | 0 | 52 | 0 | 0 | 0
CCOC(=O)c1c(C)n(-c2ccc(C)cc2)c2c(CC(C)=O)c(Br)c(OC)c(O)c12 | 0 | 0 | 0 | 0 | 0 | 0 | -
COc1ccc(/C=C/C(=O)NC(=S)Nc2ccc(S(=O)(=O)Nc3cc(OC)ncn3)cc2)cc1 | 0 | - | - | 54 | 0 | - | 0
O=C(CSc1nc2ccc([N+](=O)[O-])cc2s1)NCC1CCCO1 (stereo unspecified) | 0 | 0 | 0 | 0 | 0 | - | -
Cc1c(C(=O)N/N=C/c2ccc(-c3ccccc3[N+](=O)[O-])o2)sc(N)c1C#N | 0 | - | - | 35.8 | 0 | - | 0
Cc1cc(C)n(-c2nc3ccccc3s2)n1 | 0 | 0 | 0 | 0 | 0 | 0 | -
CCOc1ccc(C=NNc2ccc(S(=O)(=O)Nc3ccccc3C(=O)O)cc2[N+](=O)[O-])cc1 | 0 | 0 | 0 | 34 | 0 | 0 | 76
Cc1cc2cc(CNC(=S)NCc3ccccc3)ccc2n1C | 0 | 0 | 0 | 52 | 0 | 0 | 0
CCNc1ccc2noc3c2c1C(=O)c1ccccc1-3 | 0 | 0 | 0 | 0 | 0 | - | -
Cc1ccc2cc(C#N)c(N3CCCC3)nc2c1C | 0 | 0 | 0 | 34.1 | 0 | 0 | 0
CCN1CCN(CC(O)COCc2ccccc2)CC1 (stereo unspecified) | 0 | 0 | 0 | 0 | 0 | - | -
